# PubChem BioAssay (NCI)
# The panel holds about 83,000 compounds, 20% with a hit somewhere; the sample as a whole holds those more often.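 Single-dose data. Exposure time 48 hours. Values below 10 considered active.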 Calls of active or inactive are those of the source.
# System: RPMI-8226 leukemia
# Experiment: NCI-60 one-dose screen, 48 h (100 = growth as untreated, 0 = no growth, -100 = all killed)
# Conditions: 10 µM unless noted
# Experimental: Growth inhibition of the RPMI-8226 human tumor cell line is measured as a screen for anti-cancer activity. Cells are grown in 96 well plates and exposed to the test compound for 48 hours. Compounds are tested at a single concentration, which is 10^-5 M for most compounds. The reported endpoint is percent growth (GI% or GIPRCNT), where numbers from 0 - 100% represent growth inhibition, and numbers from -100% - 0 represent cell death. For example, a value of 40 represents 60% growth inhibition. A value of 0 means no net growth occurred over the course of the experiment. A value of -40 indicates 40% of cells at the beginning of the experiment died by the end of the experiment. A value of -100 means all cells are dead at the end of the experiment.
# NCI-60 Human Tumor Cell Lines Screen was performed using the standard one-dose NCI protocol, which is described in more detail at https://dtp.cancer.gov/discovery_development/nci-60/default.htm.
# Compounds with GIPRCNT values below 10 were considered active. Activity score was based on GIPRCNT using the following formula: […]
# Score is 0 for GIPRCNT values of 100 or above, 50 for GIPRCNT values of 0, and 100 for GIPRCNT values of -100.
row,Structure (SMILES),growth
1,CC1(C)CC(=O)c2cc3c(N)c(C(=O)Nc4ccc(Cl)cc4)sc3nc2C1,103% (inactive)
2,O=C(CSc1nnc(Cc2ccccc2Nc2c(Cl)cccc2Cl)n1-c1ccccc1)N1N=C(c2ccc3ccccc3c2)CC1c1ccc(Cl)cc1 (stereo not given),95.6% (inactive)
3,O=c1nc(-c2ccccc2)c2cc(-c3ccc(N4CCOCC4)cc3)ccc2[nH]1,51.3% (inactive)
4,S=C(Nc1ccc(Cl)cc1)Nc1ccc(Cl)cc1 (tested in a mixture with another compound),9.87% (active)
5,C=C1C[C@@]2(C)C(CC[C@]3(C)C2CC=C2C4CC(C)(C)C[C@@H](OC(=O)/C(C)=C\C)[C@]4(C(=O)O)CC[C@]23C)C(C)(C)C1=O (stereo not given in full),-15.6% (active)
6,CC(C)[C@@]12C[C@@H](OC(=O)[C@H]3CO3)[C@@](C)(O1)[C@@H]1CC[C@@H](C)[C@H]1[C@@H]2OC(=O)/C=C/c1ccccc1,72.7% (inactive)
7,O/N=C/c1ccncc1,94% (inactive)
8,O=C(N/N=C/c1ccc([N+](=O)[O-])o1)c1ccc(O)cc1,39.8% (inactive)
9,CCn1c(=O)c(C(=O)NCCCO)c(O)c2ccccc21,122% (inactive)
10,CCN(CC)CCNC(=O)C(F)(F)C(F)(F)C(F)(F)F,107% (inactive)
11,CCN(CC)c1ccc(/C=N/NC(=O)C[N+](C)(C)C)cc1,92% (inactive)
12,COc1cc(C2CC(c3cccc(Nc4ccnc5cc(Cl)ccc45)c3)=NN2C=O)cc(OC)c1OC (stereo not given),21% (inactive)
13,CCC1N=C(N)N=C(N)N1c1ccc(Cl)cc1 (stereo not given),87.5% (inactive)
14,COCc1nc(NS(=O)(=O)c2ccc(N)cc2)nc(C)c1Br,106% (inactive)
15,N/C(=N\O)c1ncc(-c2ccc(C(F)(F)F)cc2)c(NC2CCCCCC2)n1,-35.7% [100 µM] (active)
16,COc1ccc(N=C2CSc3nnc(-c4cc(F)c(Cl)cc4Cl)n3N2)cc1,-23.5% (active)
17,CC(=O)c1ccc(N2C(=O)c3ccc(Oc4ccccc4)cc3C2=O)cc1,101% (inactive)
18,CC1=C(/C=C/C(C)=C/C=C(C(=O)O)\C(C)=C\C(=O)O)C(C)(C)CCC1,92% (inactive)
19,CS(=O)(=O)c1ccc(C(=O)N/N=C/c2ccccc2O)cc1,48.7% (inactive)
20,COc1ccc2c(c1)sc1nc(-c3ccccc3)c(-c3cccc4ccccc34)n12,18.8% (inactive)

row,Structure (SMILES),growth
1,O=C(N/N=C/c1ccc([N+](=O)[O-])cc1)c1ccccc1Nc1ccnc(C(F)(F)F)c1,11.2% (inactive)
2,O=C1c2cccc3cccc(c23)C(=O)N1CCCCCCCCCCN1C(=O)c2cccc3cccc(c23)C1=O,108% (inactive)
3,CCN(CC)C(=O)O/N=C(/C)c1ccccc1,105% (inactive)
4,Nc1ncnc2c1N=C(c1ccc3c(c1)OCO3)CC(c1ccc(Cl)cc1)N2 (stereo not given),18.4% (inactive)
5,CCN(CC)c1ccc(/C=N/NC(=O)c2ccc(S(C)(=O)=O)cc2)c(O)c1,21% (inactive)
6,NNc1ccc(S(N)(=O)=O)cc1,82.4% (inactive)
7,CS(=O)(=O)c1ccc(Cl)c([N+](=O)[O-])c1,70.3% (inactive)
8,O=C1/C=C/[C@@H](O)[C@@H]2C[C@@H](O)C[C@H]2/C=C/CCC[C@H]([C@@H](O)CO)O1,112% (inactive)
9,CC(=O)Cc1ccccn1,103% (inactive)
10,CC(C)(C)OC[C@@H]1N=C(c2ccc(Br)cc2)Nc2nc3ccccn3c2C1=O,67.5% (inactive)
11,COC(=O)[C@H](Cc1cn(C)cn1)NC(=O)[C@H](CC(C)C)NC(=O)Nc1cc(C(F)(F)F)cc(C(F)(F)F)c1,-53.4% [100 µM] (active)
12,Clc1nnc2c3ccccc3ccn12,99.6% (inactive)
13,CN1CCC2(CC1)N=C(SCC(=O)Nc1cnc3ccccc3c1)C(c1ccc(Br)cc1)=N2,-7.88% (active)
14,O=[N+]([O-])c1ccc(N=Nc2c(NNc3ccc([N+](=O)[O-])cn3)cc(S(=O)(=O)O)c3ccccc23)nc1,90% (inactive)
15,CC(C)(C)[Si](C)(C)OC1[C@@H](O[Si](C)(C)C(C)(C)C)[C@@H](CNC(=O)NC(=O)NC(=O)CCl)O[C@H]1n1cnc2c(NC(=O)Nc3ccccc3)ncnc21 (stereo not given in full),46.8% (inactive)
16,N#Cc1ccc(-c2ccc(-c3cccs3)o2)cc1F,70.7% (inactive)
17,Nc1c(C(=O)Nc2cccc(Cl)c2)sc2nc3c(cc12)C(=O)CCC3,51.8% (inactive)
18,O=C(CSc1nc2c(n1Nc1ccccc1)-c1ccccc1SC2)Nc1nccs1,90.7% (inactive)
19,O=C1OCC2=C1C(c1ccccc1)c1cc3c(cc1N2CCO)OCO3 (stereo not given),46.4% (inactive)
20,COc1ccc(-c2cc(C(=O)Nc3ccc(Br)cc3)nc3[nH]c(=O)sc23)cc1,14.2% (inactive)
